The structures appear in SMILES notation. Where “and” joins values, the source holds several entries; their conditions need not be identical. Equal entries are not always repeated.

The first assay in a line: viability loss with induced miR-34 in A549 – imaging, A549 dox-inducible miR-34, nuclei and caspase counts, primary screen (AID 1347080). Further: test concentration not given here. As to conditions: A549 miR-34 inducible, Hoechst nuclei count, 48 h; measured here: relative caspase fold change +Dox/-Dox.
Take `Cc1c(-c2cnccn2)ssc1=S`: the fold change came to 1.25.

As to `CC(NCCc1ccc(O)cc1)C(O)c1ccc(O)cc1` (stereo unspecified), the fold change amounted to 3.65.

On to `OC[C@@H](O)[C@@H](O)[C@H](O)[C@@H](O)CO`, for which the fold change turned out to be 3.07.

`CC1CC2C3CCC4=CC(=O)C=C[C@]4(C)[C@@]3(F)[C@@H](O)C[C@]2(C)[C@@]1(O)C(=O)CO` (stereo partly specified): the fold change was found to be 1.79.

For the compound `N#C[C@@H]1C[C@@H]2C[C@@H]2N1C(=O)[C@@H](N)C12CC3CC(CC(O)(C3)C1)C2`, the fold change is 0.64.

Regarding `CC(C)(CO)[C@@H](O)C(=O)NCCC(=O)O`, the fold change was 0.716 and 3.95 and 1.15.

On to `C[C@]12C=CC(=O)C=C1CCC1C2[C@@H](O)C[C@@]2(C)C1CC[C@]2(O)C(=O)COP(=O)(O)O` (stereo partly specified), for which the fold change amounted to 1.09.

`CN(C)CC[C@H](c1ccc(Cl)cc1)c1ccccn1`: the fold change was 2.94.

As for `CC(C)OC(=O)CCC/C=C\C[C@@H]1[C@@H](/C=C/C(O)COc2cccc(C(F)(F)F)c2)[C@H](O)C[C@@H]1O` (stereo partly specified), the fold change came to 1.12.

For `OC(c1cc(C(F)(F)F)nc2c(C(F)(F)F)cccc12)C1CCCCN1` (stereo unspecified), the fold change is 1.51 and 4.5.

Regarding `CN1C(C(=O)Nc2ccccn2)=C(O)c2sc(Cl)cc2S1(=O)=O`, the fold change is 0.83 and 0.817.

`Nc1nc(N)c2nc(CNc3ccc(C(=O)NC(CCC(=O)O)C(=O)O)cc3)cnc2n1` (stereo unspecified): the fold change was 1.88.

For `COC(=O)/C=C/C(=O)OC`, the fold change was found to be 1.01.

Take `Cc1cc2nc3c(=O)[nH]c(=O)nc-3n(CC(O)C(O)C(O)CO)c2cc1C` (stereo unspecified): the fold change came to 3.38.

On to `CN[C@@H]1[C@H](O[C@H]2[C@H](O[C@@H]3[C@@H](O)[C@H](O)[C@@H](N=C(N)N)[C@H](O)[C@H]3N=C(N)N)O[C@@H](C)[C@]2(O)C=O)O[C@@H](CO)[C@H](O)[C@H]1O`, for which the fold change was 0.998 and 1.43.

Consider `CCCCS(=N)(=O)CCC(N)C(=O)O` (stereo unspecified), for which the fold change came to 1.82.

For `CC12CCC3c4ccc(O)cc4CCC3C1C[C@H](O)[C@@H]2O` (stereo partly specified), the fold change stood at 0.736.

As for `Cc1coc2c1C(=O)C(=O)c1c-2ccc2c1CCCC2(C)C`, the fold change was 1.11 and 0.52 and 0.868.

With `Nc1nc(F)nc2c1ncn2[C@@H]1O[C@H](COP(=O)(O)O)[C@@H](O)[C@@H]1O`, the fold change is 1.01.

Turning to `CC[C@]1(O)CC2CN(CCc3c([nH]c4ccccc34)[C@@](C(=O)OC)(c3cc4c(cc3OC)N(C)[C@H]3[C@@](O)(C(=O)OC)[C@H](OC(C)=O)[C@]5(CC)C=CCN6CC[C@]43[C@@H]65)C2)C1` (stereo partly specified), the fold change is 2.66 and 1.23.

Regarding `CC1=C(C(=O)O)N2C(=O)[C@@H](NC(=O)C(N)c3ccccc3)[C@H]2SC1` (stereo partly specified), the fold change was 1.45 and 2.29.

As for `C=CC[C@@H]1/C=C(\C)C[C@H](C)C[C@H](OC)[C@H]2O[C@@](O)(C(=O)C(=O)N3CCCC[C@H]3C(=O)O[C@H](/C(C)=C/[C@@H]3CC[C@@H](O)[C@H](OC)C3)[C@H](C)[C@@H](O)CC1=O)[C@H](C)C[C@@H]2OC`, the fold change was 1.61 and 2.51.

Regarding `CC(C)(CO)C(O)C(=O)NCCC(=O)NCCSSCCNC(=O)CCNC(=O)C(O)C(C)(C)CO` (stereo unspecified), the fold change worked out at 0.786.

In the case of `N#CC(c1ccc(Cl)cc1)c1c(Cl)cc(-n2ncc(=O)[nH]c2=O)cc1Cl` (stereo unspecified), the fold change is 1.15 and 1.36.

For `Cc1cc(=O)c(C(=O)N[C@@H](C(=O)N[C@@H]2C(=O)N3C(C(=O)O)=C(CSc4nnnn4C)CSC23)c2ccc(O)cc2)c[nH]1` (stereo partly specified), the fold change was found to be 0.887.

Consider `COc1ccc(C2Sc3ccccc3N(CCN(C)C)C(=O)C2OC(C)=O)cc1` (stereo unspecified), for which the fold change was 0.646 and 4.46.

In the case of `COc1ccc2nc3cc(Cl)ccc3c(Nc3cc(CN4CCCC4)c(O)c(CN4CCCC4)c3)c2n1`, the fold change stood at 0.832.

For the compound `C[C@]12CCC3c4ccc(O)cc4CCC3C1CCC2=O` (stereo partly specified), the fold change amounted to 1.48.

The assay is the same for the next values; noted with them: A549 miR-34 inducible, Hoechst nuclei count, 48 h; measured here: total cells with miR-34 induction; stronger effect = lower value.
In turn, `Cc1c(-c2cnccn2)ssc1=S` returned a cell count of 9050.

`CC(NCCc1ccc(O)cc1)C(O)c1ccc(O)cc1` (stereo unspecified) gave a cell count of 12000.

`OC[C@@H](O)[C@@H](O)[C@H](O)[C@@H](O)CO`: the cell count was 11500.

`CC1CC2C3CCC4=CC(=O)C=C[C@]4(C)[C@@]3(F)[C@@H](O)C[C@]2(C)[C@@]1(O)C(=O)CO` (stereo partly specified) returned a cell count of 7510.

In turn, `N#C[C@@H]1C[C@@H]2C[C@@H]2N1C(=O)[C@@H](N)C12CC3CC(CC(O)(C3)C1)C2` yielded a cell count of 8720.

For `CC(C)(CO)[C@@H](O)C(=O)NCCC(=O)O`, the cell count is 9860 and 12000 and 9850.

Take `C[C@]12C=CC(=O)C=C1CCC1C2[C@@H](O)C[C@@]2(C)C1CC[C@]2(O)C(=O)COP(=O)(O)O` (stereo partly specified): the cell count was determined as 6110.

With `CN(C)CC[C@H](c1ccc(Cl)cc1)c1ccccn1`, the cell count stood at 10500.

Turning to `CC(C)OC(=O)CCC/C=C\C[C@@H]1[C@@H](/C=C/C(O)COc2cccc(C(F)(F)F)c2)[C@H](O)C[C@@H]1O` (stereo partly specified), the cell count was 8710.

As for `OC(c1cc(C(F)(F)F)nc2c(C(F)(F)F)cccc12)C1CCCCN1` (stereo unspecified), the cell count was 3010 and 11200.

For the compound `CN1C(C(=O)Nc2ccccn2)=C(O)c2sc(Cl)cc2S1(=O)=O`, the cell count was 9030 and 7600.

`Nc1nc(N)c2nc(CNc3ccc(C(=O)NC(CCC(=O)O)C(=O)O)cc3)cnc2n1` (stereo unspecified) gave a cell count of 2740.

Regarding `COC(=O)/C=C/C(=O)OC`, the cell count was found to be 7550.

`Cc1cc2nc3c(=O)[nH]c(=O)nc-3n(CC(O)C(O)C(O)CO)c2cc1C` (stereo unspecified): the cell count was 12400.

`CN[C@@H]1[C@H](O[C@H]2[C@H](O[C@@H]3[C@@H](O)[C@H](O)[C@@H](N=C(N)N)[C@H](O)[C@H]3N=C(N)N)O[C@@H](C)[C@]2(O)C=O)O[C@@H](CO)[C@H](O)[C@H]1O`: the cell count is 7810 and 9380.

For the compound `CCCCS(=N)(=O)CCC(N)C(=O)O` (stereo unspecified), the cell count was 9560.

In turn, `CC12CCC3c4ccc(O)cc4CCC3C1C[C@H](O)[C@@H]2O` (stereo partly specified) yielded a cell count of 8330.

For the compound `Cc1coc2c1C(=O)C(=O)c1c-2ccc2c1CCCC2(C)C`, the cell count is 934 and 1820 and 2140.

For `Nc1nc(F)nc2c1ncn2[C@@H]1O[C@H](COP(=O)(O)O)[C@@H](O)[C@@H]1O`, the cell count is 1570.

In the case of `CC[C@]1(O)CC2CN(CCc3c([nH]c4ccccc34)[C@@](C(=O)OC)(c3cc4c(cc3OC)N(C)[C@H]3[C@@](O)(C(=O)OC)[C@H](OC(C)=O)[C@]5(CC)C=CCN6CC[C@]43[C@@H]65)C2)C1` (stereo partly specified), the cell count is 1730 and 1930.

Regarding `CC1=C(C(=O)O)N2C(=O)[C@@H](NC(=O)C(N)c3ccccc3)[C@H]2SC1` (stereo partly specified), the cell count was 10100 and 11100.

Turning to `C=CC[C@@H]1/C=C(\C)C[C@H](C)C[C@H](OC)[C@H]2O[C@@](O)(C(=O)C(=O)N3CCCC[C@H]3C(=O)O[C@H](/C(C)=C/[C@@H]3CC[C@@H](O)[C@H](OC)C3)[C@H](C)[C@@H](O)CC1=O)[C@H](C)C[C@@H]2OC`, the cell count is 4360 and 8620.

In turn, `CC(C)(CO)C(O)C(=O)NCCC(=O)NCCSSCCNC(=O)CCNC(=O)C(O)C(C)(C)CO` (stereo unspecified) returned a cell count of 8560.

For the compound `N#CC(c1ccc(Cl)cc1)c1c(Cl)cc(-n2ncc(=O)[nH]c2=O)cc1Cl` (stereo unspecified), the cell count was 7450 and 8470.

`Cc1cc(=O)c(C(=O)N[C@@H](C(=O)N[C@@H]2C(=O)N3C(C(=O)O)=C(CSc4nnnn4C)CSC23)c2ccc(O)cc2)c[nH]1` (stereo partly specified) displayed a cell count of 8940.

For the compound `COc1ccc(C2Sc3ccccc3N(CCN(C)C)C(=O)C2OC(C)=O)cc1` (stereo unspecified), the cell count was 7800 and 11500.

Take `COc1ccc2nc3cc(Cl)ccc3c(Nc3cc(CN4CCCC4)c(O)c(CN4CCCC4)c3)c2n1`: the cell count is 2320.

`C[C@]12CCC3c4ccc(O)cc4CCC3C1CCC2=O` (stereo partly specified): the cell count came out at 10400.

The values above are taken from PubChem BioAssay.
